# PubChem BioAssay
# Several values for one entry are separate records, joined by “and”; a condition that tells them apart may be missing. Identical values can stand only once. Records with an inconclusive call do not appear. Where a structure was tested more than once in an assay, its records may differ in their call. Activity calls are given as the source filed them.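 The calls were made as follows, unless noted: active = normalized viability below 100% at a tested concentration; inactive = the rest.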
# Tests used:
# [1] = growth inhibition of DIPG glioma cells, dose response, cell-based, SU-DIPG-XVII, MIPE5.0, CellTiter-Glo, qHTS (AID 1347060; cut-off not given, nearly all actives have AC50 up to about 26 µM;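 as to AC50: cells exposed to compound for 48 hours before viability readout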); conditions: SU-DIPG-XVII viability, CellTiter-Glo ATP luminescence
# [2] = growth inhibition of DIPG glioma cells, dose response, cell-based, SU-DIPG-XIII, MIPE4.0, CellTiter-Glo, qHTS (AID 1347061; cut-off not given, nearly all actives have AC50 up to about 37 µM;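 also: cells exposed to compound for 48 hours before readout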); conditions: SU-DIPG-XIII viability, CellTiter-Glo ATP luminescence
# [3] = growth inhibition of DIPG glioma cells, dose response, cell-based, JHH-DIPG-1, MIPE4.0, CellTiter-Glo, qHTS (AID 1347062; cut-off not given, nearly all actives have AC50 up to about 27 µM;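 as to AC50: cells exposed to compound for two days before readout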); conditions: JHH-DIPG-1 viability, CellTiter-Glo ATP luminescence
# [4] = growth inhibition of DIPG glioma cells, dose response, cell-based, SU-DIPG-IV, MIPE4.0, CellTiter-Glo, qHTS (AID 1347063; cut-off not given, nearly all actives have AC50 up to about 30 µM;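 also: compound exposure lasted 48 hours before the viability readout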); conditions: SU-DIPG-IV viability, CellTiter-Glo ATP luminescence
# [5] = growth inhibition of DIPG glioma cells, dose response, cell-based, SU-DIPG-XIII, MIPE5.0, CellTiter-Glo, qHTS (AID 1347064; cut-off not given, nearly all actives have AC50 up to about 23 µM;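 as to AC50: cells exposed to compound for 48 hours before the viability read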); conditions: SU-DIPG-XIII viability, CellTiter-Glo ATP luminescence
# [6] = viability loss in pontine glioma line – cell-based, SU-DIPG-XXV, MIPE5.0, CellTiter-Glo, qHTS, dose response (AID 1347065; cut-off not given, nearly all actives have AC50 up to about 26 µM;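 also: cells exposed to compound for 48 hours before ATP readout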); conditions: CellTiter-Glo ATP luminescence
# [7] = SU-DIPG-VI glioma cell viability, MIPE4.0 library, CellTiter-Glo luminescence, qHTS (AID 1347066; cut-off not given, nearly all actives have AC50 up to about 30 µM;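 also: cells exposed to compound for 48 hours before readout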); conditions: CellTiter-Glo ATP luminescence
# [8] = JHH-DIPG-1 glioma cell viability, MIPE5.0 library, CellTiter-Glo luminescence, qHTS (AID 1347067; cut-off not given, nearly all actives have AC50 up to about 26 µM;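 also: cells exposed to compound for 48 hours before readout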); conditions: JHH-DIPG-1 glioma viability, CellTiter-Glo ATP luminescence
# [9] = sensitizers of A549 cells to miR-34 induction, primary screen, imaging, A549 dox-inducible miR-34, nuclei and caspase counts (AID 1347080;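 active = compounds whose cell count with miR-34 switched on is under 0.7 times the count with it off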); conditions: A549 miR-34 inducible, Hoechst nuclei count, 48 h
# [10] = survival rescue of mitochondrial mutant cells in low glucose, primary screen, MELAS cybrids, Rieske KO mouse fibroblasts, CellTiter-Glo (AID 1508586;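 active = mean z-score across replicates of 1.96 or higher in either the MELAS or the Rieske mutant cell line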;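 also: z relative to plate mean and SD of compound and empty wells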)
# [11] = modifiers of HSF1 nuclear foci, imaging, Selleck Cancer Library (AID 1347162; in the data active = plate-normalised HSF1 focus index below about 0.46); conditions: human cells, at 10 µM; SSMD: measured here: HSF1 foci SSMD mean; cell count: measured here: cell number; plate-normalised HSF1 focus index: stronger effect = lower value
# [12] = ovarian cancer cell viability with rucaparib, profiling panel, oncology-focused library, rucaparib conditional (AID 1508598); conditions: patient-derived ovarian cancer cells, CellTiter-Glo viability, 144 h, stronger effect = lower value
# [13] = LFS_MB_P medulloblastoma growth inhibition, cell-based, chromothripsis tumors, cisplatin or BGB combos (AID 1671449; in the data active = inhibition above about 80%;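 also: cells exposed for 96 hours; 0% = vehicle DMSO and 100% = killing by high DMSO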); conditions: LFS_MB_P medulloblastoma cells
# [14] = HDN33 neuroblastoma growth inhibition, cell-based, chromothripsis tumors, cisplatin or BGB combos (AID 1671450; in the data active = inhibition above about 80%;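 also: cells exposed to compound for four days; 0% = vehicle DMSO and 100% = cell killing by high DMSO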); conditions: HDN33 neuroblastoma cells, stronger effect = higher value
# [15] = ICB984 medulloblastoma cell growth inhibition, synergistic combos for chromothripsis tumors, cisplatin or BGB combos (AID 1671451; call rule not given here;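 also: cells exposed for 96 hours before readout; 0% = vehicle DMSO and 100% = killing by high DMSO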); conditions: ICB984 medulloblastoma cells, drug combinations, stronger effect = higher value
# [16] = HTB85 osteosarcoma cell growth inhibition, synergistic combos for chromothripsis tumors, BGB or cisplatin IC20 combos (AID 1671453; in the data active = inhibition above about 80%;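 also: cells exposed for 96 hours before readout; 0% = vehicle DMSO and 100% = high DMSO killing control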); conditions: HTB85 osteosarcoma cells, drug combinations, stronger effect = higher value
# [17] = MDA-MB-436 breast carcinoma cell growth inhibition, synergistic combos for chromothripsis tumors, BGB or cisplatin combos (AID 1671458; call rule not given here;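 also: cells exposed for 96 hours; 0% = vehicle DMSO and 100% = killing by high DMSO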); conditions: MDA-MB-436 breast carcinoma growth inhibition, drug combinations, stronger effect = higher value
# [18] = growth inhibition of BT084 medulloblastoma cells, cell-based, ICGC_MB145, cisplatin and BGB IC40 combos (AID 1671461; in the data active = inhibition above about 80%;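 also: cells exposed to drugs for 96 hours; 0% = vehicle DMSO and 100% = high DMSO full killing control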); conditions: drug combinations, stronger effect = higher value
# [19] = growth inhibition of RCMB18 medulloblastoma cells, cell-based, cisplatin and BGB IC40 combos (AID 1671462; in the data active = inhibition above about 80%;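 also: cells exposed to compound for four days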); conditions: stronger effect = higher value
# [20] = stronger effect = lower value, cell number ratio, induced over uninduced
# [21] = measured here: relative caspase fold change +Dox/-Dox
# [22] = measured here: total cells with miR-34 induction, stronger effect = lower value
# [23] = measured here: total cells without miR-34 induction
# [24] = MELAS cybrid survival, CellTiter-Glo 48 h, stronger effect = higher value
# [25] = Rieske KO mouse fibroblast survival, CellTiter-Glo 72 h
compound,measurement,setting,value
CCCCCCCN(CC)CCCC(O)c1ccc(NS(C)(=O)=O)cc1 (centres undefined),outcome,[1],inactive
same,outcome,[2],inactive
same,outcome,[3],inactive
same,outcome,[4],inactive
same,outcome,[5],inactive
same,outcome,[6],inactive
same,outcome,[7],inactive
same,outcome,[8],inactive
same,fold change,[9]; [20],0.916 (inactive)
same,fold change,[9]; [21],0.577
same,cell count,[9]; [22],7740
same,cell count,[9]; [23],8450
same,z-score,[10]; [24],-0.187 (inactive) and 0.657 (inactive)
same,z-score,[10]; [25],0.0673 and -0.0365
C#Cc1cccc(Nc2ncnc3cc(OC)c(OCCCCCCC(=O)NO)cc23)c1,AC50,[1],742 nM (active)
same,AC50,[2],398 nM (active)
same,AC50,[3],148 nM (active)
same,AC50,[4],418 nM (active)
same,AC50,[5],661 nM (active)
same,AC50,[6],417 nM (active)
same,AC50,[7],74.3 nM (active)
same,AC50,[8],833 nM (active)
same,fold change,[9]; [20],0.901 (inactive)
same,fold change,[9]; [21],0.807
same,cell count,[9]; [22],1090
same,cell count,[9]; [23],1210
same,SSMD,[11],-4.22
same,cell count,[11],7310
same,plate-normalised HSF1 focus index,[11],0.849 (inactive)
same,z-score,[10]; [24],1.07 (inactive)
same,z-score,[10]; [25],1.33
same,viability,"[12]; at 0.000305 µM, OCI-C5x cells, with rucaparib 10 µM, 100% = cells with rucaparib alone",114% (inactive)
same,viability,"[12]; at 0.000305 µM, OCI-C5x cells, without rucaparib",114% (inactive)
same,viability,"[12]; at 0.000305 µM, OCI-P5x cells, with rucaparib 20 µM, 100% = cells with rucaparib alone",108% (inactive)
same,viability,"[12]; at 0.000305 µM, OCI-P5x cells, without rucaparib",96.4% (active)
same,viability,"[12]; at 0.00122 µM, OCI-C5x cells, with rucaparib 10 µM, 100% = cells with rucaparib alone",111% (inactive)
same,viability,"[12]; at 0.00122 µM, OCI-C5x cells, without rucaparib",113% (inactive)
same,viability,"[12]; at 0.00122 µM, OCI-P5x cells, with rucaparib 20 µM, 100% = cells with rucaparib alone",104% (inactive)
same,viability,"[12]; at 0.00122 µM, OCI-P5x cells, without rucaparib",98.8% (active)
same,viability,"[12]; at 0.00488 µM, OCI-C5x cells, with rucaparib 10 µM, 100% = cells with rucaparib alone",118% (inactive)
same,viability,"[12]; at 0.00488 µM, OCI-C5x cells, without rucaparib",106% (inactive)
same,viability,"[12]; at 0.00488 µM, OCI-P5x cells, with rucaparib 20 µM, 100% = cells with rucaparib alone",113% (inactive)
same,viability,"[12]; at 0.00488 µM, OCI-P5x cells, without rucaparib",111% (inactive)
same,viability,"[12]; at 0.0195 µM, OCI-C5x cells, with rucaparib 10 µM, 100% = cells with rucaparib alone",112% (inactive)
same,viability,"[12]; at 0.0195 µM, OCI-C5x cells, without rucaparib",112% (inactive)
same,viability,"[12]; at 0.0195 µM, OCI-P5x cells, with rucaparib 20 µM, 100% = cells with rucaparib alone",110% (inactive)
same,viability,"[12]; at 0.0195 µM, OCI-P5x cells, without rucaparib",109% (inactive)
same,viability,"[12]; at 0.0781 µM, OCI-C5x cells, with rucaparib 10 µM, 100% = cells with rucaparib alone",113% (inactive)
same,viability,"[12]; at 0.0781 µM, OCI-C5x cells, without rucaparib",113% (inactive)
same,viability,"[12]; at 0.0781 µM, OCI-P5x cells, with rucaparib 20 µM, 100% = cells with rucaparib alone",107% (inactive)
same,viability,"[12]; at 0.0781 µM, OCI-P5x cells, without rucaparib",108% (inactive)
same,viability,"[12]; at 0.313 µM, OCI-C5x cells, with rucaparib 10 µM, 100% = cells with rucaparib alone",87.3% (active)
same,viability,"[12]; at 0.313 µM, OCI-C5x cells, without rucaparib",85.9% (active)
same,viability,"[12]; at 0.313 µM, OCI-P5x cells, with rucaparib 20 µM, 100% = cells with rucaparib alone",91.1% (active)
same,viability,"[12]; at 0.313 µM, OCI-P5x cells, without rucaparib",98.9% (active)
same,viability,"[12]; at 1.25 µM, OCI-C5x cells, with rucaparib 10 µM, 100% = cells with rucaparib alone",10.5% (active)
same,viability,"[12]; at 1.25 µM, OCI-C5x cells, without rucaparib",39.1% (active)
same,viability,"[12]; at 1.25 µM, OCI-P5x cells, with rucaparib 20 µM, 100% = cells with rucaparib alone",3.13% (active)
same,viability,"[12]; at 1.25 µM, OCI-P5x cells, without rucaparib",21.8% (active)
same,viability,"[12]; at 5 µM, OCI-C5x cells, with rucaparib 10 µM, 100% = cells with rucaparib alone",5.56% (active)
same,viability,"[12]; at 5 µM, OCI-C5x cells, without rucaparib",5.78% (active)
same,viability,"[12]; at 5 µM, OCI-P5x cells, with rucaparib 20 µM, 100% = cells with rucaparib alone",1.22% (active)
same,viability,"[12]; at 5 µM, OCI-P5x cells, without rucaparib",1.21% (active)
same,inhibition,"[13]; at 0.5 µM, stronger effect = higher value",17.8% (inactive) and 78.4% (inactive)
same,inhibition,"[13]; measured here: combination with BGB IC20, at 0.005 µM",-22.9% and -21.6%
same,inhibition,"[13]; measured here: combination with BGB IC40, at 0.005 µM",-38.4% and -30.8%
same,inhibition,"[13]; measured here: combination with BGB IC40, at 0.05 µM",-32.8% and -22.5%
same,inhibition,"[13]; measured here: combination with cisplatin, at 0.5 µM, stronger effect = higher value",83.8% and 104%
same,inhibition,"[13]; measured here: combination with cisplatin, at 5 µM, stronger effect = higher value",112% and 113%
same,inhibition,"[14]; BGB combo, at 5 µM",99.5% and 95.1%
same,inhibition,[14]; at 0.5 µM,-1.62% (inactive) and 3.24% (inactive)
same,inhibition,"[14]; cisplatin combo, at 5 µM",99.9% and 94.2%
same,inhibition,"[14]; measured here: with BGB IC20 combination, at 0.5 µM",-9.96% and -0.599%
same,inhibition,"[14]; measured here: with cisplatin IC20 combination, at 0.5 µM",6.06% and 12.1%
same,inhibition,"[14]; single agent, at 5 µM",99.8% and 96.9%
same,inhibition,"[15]; BGB IC20 combo, at 0.005 µM",68.4% and 23%
same,inhibition,"[15]; BGB IC40 combo, at 0.005 µM",78.3% and 29.4%
same,inhibition,"[15]; BGB IC40 combo, at 0.05 µM",98% and 101%
same,inhibition,[15]; at 0.5 µM,-18.6% (inactive) and -24.1% (inactive)
same,inhibition,"[15]; cisplatin combo, at 0.05 µM",97.9% and 101%
same,inhibition,"[15]; cisplatin combo, at 0.5 µM",-22% and -24.1%
same,inhibition,"[15]; cisplatin combo, at 5 µM",-70.9% and -33.8%
same,inhibition,"[15]; measured here: 5 uM single agent, at 5 µM",-13.9% and -10.2%
same,inhibition,[16]; at 0.5 µM,11.7% (inactive) and 4.4% (inactive)
same,inhibition,"[16]; measured here: with BGB IC20, at 0.5 µM",-2.94% and -22.5%
same,inhibition,"[16]; measured here: with BGB IC20, at 5 µM",99.7% and 73%
same,inhibition,"[16]; measured here: with cisplatin IC20, at 0.5 µM",26% and 9.91%
same,inhibition,"[16]; measured here: with cisplatin IC20, at 5 µM",67.6% and 94.8%
same,inhibition,"[16]; single agent, at 5 µM",99.9% and 74.9%
same,inhibition,[17]; at 0.5 µM,-4.99% (inactive) and -13.2% (inactive)
same,inhibition,"[17]; measured here: BGB combination, at 0.5 µM",-10.9% and -11.9%
same,inhibition,"[17]; measured here: BGB combination, at 5 µM",61.3% and 55.7%
same,inhibition,"[17]; measured here: cisplatin combination, at 0.5 µM",-18.9% and -27.4%
same,inhibition,"[17]; measured here: cisplatin combination, at 5 µM",74.5% and 60.7%
same,inhibition,[18]; at 0.5 µM,82% (active) and 58.2% (inactive)
same,inhibition,"[18]; cisplatin combination, at 0.5 µM",99.1% and 87.2%
same,inhibition,"[18]; cisplatin combination, at 5 µM",103% and 101%
same,inhibition,"[18]; measured here: BGB IC40 combination 0.05 uM, at 0.05 µM",-29.2% and 20%
same,inhibition,"[18]; single agent, at 5 µM",106% and 108%
same,inhibition,[19]; at 0.5 µM,69.7% (inactive) and 45.9% (inactive)
same,inhibition,"[19]; cisplatin combo, at 5 µM",96.3%
same,inhibition,"[19]; measured here: BGB IC40 combination, at 0.05 µM",-10.5% and -3.2%
same,inhibition,"[19]; measured here: combination with cisplatin, at 0.5 µM",82.3% and 57.4%
same,inhibition,"[19]; single agent, at 5 µM",89.6% and 92.4%
